Assay results taken from PubChem BioAssay.
Records with an inconclusive call do not appear. Calls of active or inactive are those of the source.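 The calls were made as follows, unless noted: active = inhibition over a set limit, the all-compound mean plus 3 SD, in both replicate runs; inconclusive = over that limit in just one replicate run; inactive = at or under that limit in both runs.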

How the values were obtained:
[1] = reducers of endogenous Her2 protein level, primary screen, SKBR3 breast tumor cells, AlphaScreen, ATP viability (AID 461;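 active = Her2 level under about 52% in both replicate screens, with viability over 70% of control, limit read from the data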;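 as to Her2 level: lower value means less Her2 protein in the cells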;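 as to viability: percent of carrier control wells set as 100% viability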); conditions: 18-24 h, measured here: SKBR3 viability, ATP luminescence, at 10 µM
[2] = molecular target: Receptor tyrosine-protein kinase erbB-2 (Homo sapiens) (UniProt P04626); assay: as above; conditions: 18-24 h, at 10 µM, stronger effect = lower value
Receptor tyrosine-protein kinase erbB-2 (Homo sapiens), sequence (P04626 whole entry, looked up): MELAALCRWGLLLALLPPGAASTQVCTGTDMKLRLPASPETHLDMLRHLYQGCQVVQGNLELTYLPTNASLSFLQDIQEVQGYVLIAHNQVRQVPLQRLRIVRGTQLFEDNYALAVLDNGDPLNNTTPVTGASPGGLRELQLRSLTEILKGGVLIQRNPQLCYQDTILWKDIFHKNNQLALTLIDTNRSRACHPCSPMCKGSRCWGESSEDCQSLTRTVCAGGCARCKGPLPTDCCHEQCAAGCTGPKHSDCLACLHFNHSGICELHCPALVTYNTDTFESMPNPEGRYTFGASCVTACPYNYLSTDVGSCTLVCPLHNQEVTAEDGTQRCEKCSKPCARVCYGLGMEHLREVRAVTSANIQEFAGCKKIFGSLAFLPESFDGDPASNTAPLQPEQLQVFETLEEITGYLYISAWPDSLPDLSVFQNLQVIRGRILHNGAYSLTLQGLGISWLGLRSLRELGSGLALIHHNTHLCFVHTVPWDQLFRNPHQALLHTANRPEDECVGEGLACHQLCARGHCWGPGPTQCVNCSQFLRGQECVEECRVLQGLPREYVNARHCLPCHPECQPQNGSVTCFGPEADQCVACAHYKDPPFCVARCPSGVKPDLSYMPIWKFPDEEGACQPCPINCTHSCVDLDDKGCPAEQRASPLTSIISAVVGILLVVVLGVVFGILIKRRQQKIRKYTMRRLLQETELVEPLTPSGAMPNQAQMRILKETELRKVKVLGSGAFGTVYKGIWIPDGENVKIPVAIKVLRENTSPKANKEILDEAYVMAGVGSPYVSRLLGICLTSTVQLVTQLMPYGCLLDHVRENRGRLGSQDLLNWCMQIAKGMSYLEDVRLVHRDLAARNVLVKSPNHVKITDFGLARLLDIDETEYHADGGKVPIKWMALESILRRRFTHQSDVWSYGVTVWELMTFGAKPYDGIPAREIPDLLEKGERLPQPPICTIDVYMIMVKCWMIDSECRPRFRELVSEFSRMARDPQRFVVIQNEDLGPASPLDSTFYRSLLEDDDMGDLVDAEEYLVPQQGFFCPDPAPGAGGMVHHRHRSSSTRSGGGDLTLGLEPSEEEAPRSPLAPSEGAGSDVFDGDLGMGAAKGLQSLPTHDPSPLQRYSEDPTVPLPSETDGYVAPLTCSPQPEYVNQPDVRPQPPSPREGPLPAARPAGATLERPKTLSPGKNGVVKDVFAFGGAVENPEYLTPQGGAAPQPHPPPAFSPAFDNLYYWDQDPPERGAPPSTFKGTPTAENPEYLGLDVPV

[3] = SK-BR-3 cell growth inhibitors, pilot screen, 24 h, human (AID 572;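 active = viability at or below 10% of carrier control in both of two separate runs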;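 also: compound exposure lasted between 18 and 24 h rather than exactly 24 h; 100% = carrier-treated control wells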); conditions: SK-BR-3 viability, CellTiter-Glo luminescence, at 10 µM, stronger effect = lower value
[4] = HUVEC growth inhibition – cell-based, human, primary screen (AID 575;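 active = viability at or below 30% in both replicate assays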;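 also: 100% = median of untreated cell wells with 0.1% DMSO on each plate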); conditions: HUVEC proliferation, CellTiter-Glo luminescence, 72 h; at 10 µM; stronger effect = lower value
[5] = growth inhibitors of H69AR lung tumor, primary screen, human, duplicate replicates (AID 580;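 active = viability at or under a set limit in both replicates, limit being median viability minus 3 SD, cut at about 48% in these data, passing the limit was not always enough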;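 also: 100% = mean luminescence of untreated wells and 0% = no signal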); conditions: H69AR lung tumor cells viability, ATP luminescence, 72 h; at 10 µM; stronger effect = lower value
[6] = reversal of MRP1-mediated doxorubicin resistance, pilot screen, H69AR cells, doxorubicin co-treatment (AID 601;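 active = viability loss from added drug above about 55%, and viability with drug at most 40%, in both replicates, limit read from the data, passing the limit was not always enough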); conditions: CellTiter-Glo, 72 h, at 10 µM; for differential viability (reversal): stronger effect = higher value
[7] = 384-well plate pilot, post-Golgi transport modulator project, inhibition of yeast transport mutant growth (AID 636; in the data active = inhibition above about 31%); conditions: absorbance 615 nm, about 18 h, stronger effect = higher value
[8] = growth suppression of yeast trafficking mutant, preliminary HTS, modulators of trafficking downstream of Golgi apparatus project, 1536-format plate, OD 615 nm (AID 637; in the data active = inhibition above about 30%); conditions: yeast transport mutant growth, absorbance 615 nm, 18 h; stronger effect = higher value
[9] = OD615 S. cerevisiae growth inhibition, permissive medium, pilot counter-assay, permissive growth control for S. cerevisiae lifespan shortening project (AID 705;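 active = growth inhibition above 25% in both replicates, a cutoff set 3 SD above the mean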); conditions: OD615, 24 h, at 10 µM, stronger effect = higher value
[10] = Restrictive medium S. cerevisiae growth inhibition, OD615, pilot screen of yeast lifespan reduction project, restrictive growth control (AID 706;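 active = growth inhibition above a set limit, 3 SD over mean compound inhibition, in both replicates, cut at about 43% in these data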;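 also: modified DeaD lifespan yeast strain shifted to restrictive glucose medium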); conditions: OD615, 48 h, at 10 µM, stronger effect = higher value
[11] = viability gain of MRP-1-high H69AR cells under doxorubicin, pilot screen, MRP-1 activator project, CellTiter-Glo, duplicate (AID 807;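 active = viability increase at or above a cutoff of the median across tested compounds plus 3 SD, cut at about 8.5% in these data, passing the limit was not always enough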;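 also: compound pretreatment 18-22 h then 72 h combined with doxorubicin; 0% = doxorubicin alone and 100% = vehicle without doxorubicin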); conditions: H69AR viability with doxorubicin, CellTiter-Glo luminescence; at 10 µM; stronger effect = higher value
[12] = growth suppression of beta-catenin knockout HCT116, pilot screen, human colon tumor cells (AID 823;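 active = cell viability at or below a set limit in both duplicate runs, the limit being the all-compound median minus 4 SD, cut at about 23% in these data, passing the limit was not always enough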;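 also: 0% = wells killed by 20 µM Hyamine and 100% = untreated DMSO cell wells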); conditions: CellTiter-Glo, 60 h, at 10 µM, stronger effect = lower value
[13] = growth suppression of PTEN-deleted HCT116, pilot screen, cell-based, HCT116 clonal line, CellTiter-Glo (AID 824;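 active = viability at or below 27.92% in each of two runs, the all-compound median minus 4 SD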;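 also: 0% = 20 µM Hyamine control and 100% = vehicle cell control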); conditions: 60 h, at 10 µM, stronger effect = lower value
[14] = inhibitors of the yeast RAM network, pilot screen, dse1pr::URA3 reporter, 5-FOA selection (AID 869);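 also: 0% = DMSO wells with no growth and 100% = 10 µM 1-NA-PP1 with full growth; RAM network block rescues cells from 5-FOA so hits raise OD615 growth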; conditions: S. cerevisiae dse1pr::URA3 5-FOA growth, OD615, 2 d; at 10 µM; stronger effect = higher value; strain carries analog-sensitive mutant Cbk1 kinase
[15] = RAM signaling pathway blockade in yeast – S. cerevisiae, Pdr1DBD-CYC8 efflux-inhibited sensitized strain, primary screen (AID 1298;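 active = RAM network inhibition above 8.4% in each of two replicates, 3 SD over the compound average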;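 also: 0% = DMSO untreated cells without growth and 100% = 10 µM 1-NA-PP1 full growth; higher means more yeast growth rescued from 5-FOA killing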); conditions: S. cerevisiae cbk1-as DSE1-URA3 strain, 5-FOA growth OD615, 2 d; at 50 µM; stronger effect = higher value
[16] = H69AR cells + 2 uM doxorubicin, measured here: viability with 2 uM doxorubicin, stronger effect = lower value
[17] = H69AR cells, compound alone cytotoxicity

| SMILES | viability [1] [%] | Her2 level [2] | viability [3] | viability [4] | viability [5] | differential viability (reversal) ([6]; H69AR cells + 2 uM doxorubicin) | viability [6, 16] [%] | viability [6, 17] [%] | inhibition [7] | inhibition [8] | growth inhibition [9] | growth inhibition [10] | viability increase [11] | viability [12] | viability [13] | inhibition [14] | RAM network inhibition [15] |
| --- | --- | --- | --- | --- | --- | --- | --- | --- | --- | --- | --- | --- | --- | --- | --- | --- | --- |
| COc1ccc(CCNC(=O)C2(C)CCC(=O)N2Cc2ccc3c(c2)OCO3)cc1OC (stereo not drawn) | 77.5 | 98% (inactive) | 77.5% (inactive) | 88.2% (inactive) | 92.8% (inactive) | 5.6% (inactive) | 87.2 | 92.8 | -2.69% (inactive) | -5.17% (inactive) | -13.9% (inactive) | -25.8% (inactive) | 0.26% (inactive) | 102% (inactive) | 97.5% (inactive) | 0.985% (inactive) | 1.36% (inactive) |
| Cc1noc(C(=O)Nc2ccc3c(c2)OCO3)c1Cl | 84.5 | 75% (inactive) | 84.5% (inactive) | 51.4% (inactive) | 96.9% (inactive) | -0.25% (inactive) | 97.2 | 96.9 | -4.13% (inactive) | 1.67% (inactive) | -0.74% (inactive) | 6.31% (inactive) | -3.47% (inactive) | 95.9% (inactive) | 89.7% (inactive) | 2.92% (inactive) | 5.2% (inactive) |
| O=C(CSc1nnc(Cn2c(=O)sc3ccccc32)n1-c1ccccc1)NCC1CCCO1 (stereo not drawn) | 80.5 | 108% (inactive) | 80.5% (inactive) | 82.3% (inactive) | 99.8% (inactive) | 12.6% (inactive) | 87.2 | 99.8 | -1.92% (inactive) | 0.83% (inactive) | -4.79% (inactive) | 10.2% (inactive) | -2.08% (inactive) | 99.1% (inactive) | 98.6% (inactive) | 1.41% (inactive) | 0.47% (inactive) |
| CSc1nc2c(c(=O)n1C)SC(C)C2 (stereo not drawn) | 97 | 92.5% (inactive) | 97% (inactive) | 103% (inactive) | 90.8% (inactive) | -4.56% (inactive) | 95.4 | 90.8 | -5.87% (inactive) | -1.67% (inactive) | -6.38% (inactive) | -10.4% (inactive) | -2.62% (inactive) | 103% (inactive) | 93.5% (inactive) | 1.56% (inactive) | 5.01% (inactive) |
| CCOC(=O)c1csc(NC(=O)C2CCCCC2)n1 | 81 | 90% (inactive) | 81% (inactive) | 95% (inactive) | 96.5% (inactive) | 26.3% (inactive) | 70.2 | 96.5 | -1.47% (inactive) | 0.83% (inactive) | -5.67% (inactive) | 7.35% (inactive) | 2.52% (inactive) | 91.4% (inactive) | 94.6% (inactive) | 0.89% (inactive) | 0.47% (inactive) |
| COC(=O)C(C)Sc1nnc2n(-c3cccc(C)c3)c(=O)c3c4c(sc3n12)CCCC4 (stereo not drawn) | 87.5 | 112% (inactive) | 87.5% (inactive) | 86.8% (inactive) | 83.1% (inactive) | 64.7% (active) | 18.4 | 83.1 | 2.53% (inactive) | 2% (inactive) | -9.47% (inactive) | 16.4% (inactive) | -1.93% (inactive) | 89.5% (inactive) | 85.5% (inactive) | 0.06% (inactive) | 1.84% (inactive) |
| CC(=O)NCCc1nc2ccccc2[nH]1 | 94 | 104% (inactive) | 94% (inactive) | 91.9% (inactive) | 93.7% (inactive) | -1% (inactive) | 94.7 | 93.7 | -5.2% (inactive) | -2.33% (inactive) | -3.03% (inactive) | 6.51% (inactive) | -0.62% (inactive) | 107% (inactive) | 97% (inactive) | -0.365% (inactive) | 2.3% (inactive) |
| CCOC(=O)c1sc2nc(NC(=O)C3CCCCC3)sc2c1C | 95.5 | 92.5% (inactive) | 95.5% (inactive) | 58.7% (inactive) | 76.9% (inactive) | 1.21% (inactive) | 75.7 | 76.9 | -0.4% (inactive) | -7.21% (inactive) | -4.09% (inactive) | -7.62% (inactive) | -0.22% (inactive) | 89.1% (inactive) | 95.2% (inactive) | 3.21% (inactive) | 4.73% (inactive) |
| O=C(O)c1ccccc1S(=O)(=O)NCC(O)COc1ccc(Br)cc1 (stereo not drawn) | 102 | 84.5% (inactive) | 102% (inactive) | 119% (inactive) | 99.9% (inactive) | 6.29% (inactive) | 93.6 | 99.9 | -2.47% (inactive) | -1.17% (inactive) | -17.1% (inactive) | -22.2% (inactive) | 0.84% (inactive) | 97.9% (inactive) | 100% (inactive) | 1.09% (inactive) | 7.5% (inactive) |
| O=C(Nc1ccc(Cl)cn1)c1cccnc1 | 104 | 112% (inactive) | 104% (inactive) | 81.6% (inactive) | 70.1% (inactive) | -17.4% (inactive) | 87.6 | 70.1 | -0.52% (inactive) | -6.56% (inactive) | -8.23% (inactive) | -14.8% (inactive) | -4.65% (inactive) | 63% (inactive) | 62% (inactive) | 1.56% (inactive) | -0.47% (inactive) |
| CC(=O)NC(CCS(C)(=O)=O)C(=O)Nc1cccc(C)c1C (stereo not drawn) | 89.5 | 93.5% (inactive) | 89.5% (inactive) | 86.8% (inactive) | 75.9% (inactive) | -15.4% (inactive) | 91.3 | 75.9 | -5.2% (inactive) | 4.33% (inactive) | -7.1% (inactive) | -8.2% (inactive) | 0.19% (inactive) | 105% (inactive) | 100% (inactive) | 0.395% (inactive) | 3.33% (inactive) |
| CCOC(=O)c1sc2nc(NC(=O)COc3ccccc3)sc2c1C | 78.5 | 123% (inactive) | 78.5% (inactive) | 74.1% (inactive) | 69.4% (inactive) | -10% (inactive) | 79.5 | 69.4 | 3.72% (inactive) | -0.33% (inactive) | -2.58% (inactive) | -19.8% (inactive) | 1.51% (inactive) | 109% (inactive) | 98.4% (inactive) | 2.67% (inactive) | 0.88% (inactive) |
| COc1ccccc1N(CC(=O)Nc1cccnc1)S(C)(=O)=O | 94.5 | 108% (inactive) | 94.5% (inactive) | 89.8% (inactive) | 89.3% (inactive) | 1.5% (inactive) | 87.8 | 89.3 | 0.81% (inactive) | -3.28% (inactive) | -5.2% (inactive) | 13.5% (inactive) | -1.31% (inactive) | 103% (inactive) | 97.2% (inactive) | 2.62% (inactive) | 3.47% (inactive) |
| COc1ccc(NC(=O)CSc2nc3c(c(=O)n2-c2ccccc2OC)SCC3)cc1 | 102 | 110% (inactive) | 102% (inactive) | 87.4% (inactive) | 89.7% (inactive) | -5.71% (inactive) | 95.4 | 89.7 | -1.6% (inactive) | -5.5% (inactive) | 1.7% (inactive) | -1.84% (inactive) | -0.32% (inactive) | 99% (inactive) | 98.9% (inactive) | 2.67% (inactive) | 3.97% (inactive) |
| CCn1cc(C2=NOC(C(=O)Nc3c(C)nn(Cc4ccc(F)cc4)c3C)C2)c(C)n1 (stereo not drawn) | 76.5 | 86.5% (inactive) | 76.5% (inactive) | 86.2% (inactive) | 88.2% (inactive) | 1.12% (inactive) | 87.1 | 88.2 | -1.41% (inactive) | 1.67% (inactive) | -11.1% (inactive) | 2.07% (inactive) | 1.43% (inactive) | 95.2% (inactive) | 103% (inactive) | 1.9% (inactive) | 1.61% (inactive) |
| O=c1[nH]c(SCc2ccc(F)cc2)nc2c1cnn2-c1ccc(F)cc1 | 69 | 106% (inactive) | 69% (inactive) | 70.7% (inactive) | 79.1% (inactive) | 38.2% (inactive) | 40.8 | 79.1 | 1.87% (inactive) | 12.3% (inactive) | -5.11% (inactive) | -7.31% (inactive) | -6.32% (inactive) | 39.8% (inactive) | 51.5% (inactive) | 1.02% (inactive) | 4.01% (inactive) |
| CC1CCc2nn(CC(=O)NCCN3CCCCC3C)cc2C1 (stereo not drawn) | 85 | 104% (inactive) | 85% (inactive) | 103% (inactive) | 90% (inactive) | -2.58% (inactive) | 92.6 | 90 | -2.18% (inactive) | 0.83% (inactive) | 0.05% (inactive) | -11% (inactive) | -1.56% (inactive) | 101% (inactive) | 98.5% (inactive) | 2.96% (inactive) | 1.89% (inactive) |
| CCCCCn1c(=O)[nH]c2cc(C(=O)NCCCN3CCCCC3)ccc2c1=O | 76 | 74.5% (inactive) | 76% (inactive) | 86.5% (inactive) | 88.7% (inactive) | 6.66% (inactive) | 82 | 88.7 | -6.76% (inactive) | 5.33% (inactive) | -6.6% (inactive) | 6.35% (inactive) | -2.74% (inactive) | 75.1% (inactive) | 77.5% (inactive) | -0.475% (inactive) | 0.41% (inactive) |
| Cc1nnc(SCC(=O)Nc2c(Cl)cccc2Cl)[nH]c1=O | 104 | 101% (inactive) | 104% (inactive) | 99.1% (inactive) | 93.9% (inactive) | 0.52% (inactive) | 93.3 | 93.9 | -3.73% (inactive) | -2.17% (inactive) | -7.89% (inactive) | 7.47% (inactive) | 0.15% (inactive) | 98.7% (inactive) | 104% (inactive) | 1.54% (inactive) | 4.64% (inactive) |
